Measurements: PubChem BioAssay AID1159580 (chemical genetic matrix, 2015)
Among all 5,500 compounds or so, about 2,000 (36%) were called active. Not shown: some 18% with an inconclusive outcome. Rule as the data show it: active = normalized growth mostly below about 0.91 (no sharp cut-off); inconclusive = no clear call, values can overlap the other calls; inactive = mostly above about 0.92. The list shows a part of the results.

Assay: chemical genetic growth profiling, strain panel (AID 1159580);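 also: tested at 20 µM; growth read once vehicle control cultures reached saturation at 30 °C; 1 = growth at the plate median or of vehicle wells; lower values mean less growth of the strain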
Conditions: S. cerevisiae deletion strains, growth OD

Measured: normalized growth

O=C(Nc1ccc(Cl)cc1Cl)c1cnccc1C(F)(F)F
inactive: locus YAR019C, strain CDC15, active compounds read low 0.978 | locus YBL105C, strain PKC1, active compounds read low 0.976 | locus YBR135W, strain CKS1, active compounds read low 0.981 | locus YBR136W, strain MEC1, active compounds read low 0.971 | locus YBR160W, strain CDC28, active compounds read low 0.974 | locus YDL017W, strain CDC7, active compounds read low 0.984 | locus YDL028C, strain MPS1, active compounds read low 0.976 | locus YDL101C, strain DUN1, active compounds read low 0.964 | locus YDL108W, strain KIN28, active compounds read low 0.97 | locus YDL132W, strain cdc53, active compounds read low 0.972 | locus YDL214C, strain PRR2, active compounds read low 0.987 | locus YDR052C, strain DBF4, active compounds read low 0.977 | locus YDR054C, strain cdc34, active compounds read low 0.977 | locus YDR226W, strain ADK1, active compounds read low 0.976 | locus YDR477W, strain SNF1, active compounds read low 0.981 | locus YER123W, strain YCK3, active compounds read low 0.958 | locus YER133W, strain GLC7, active compounds read low 0.976 | locus YFL009W, strain cdc4, active compounds read low 0.971 | locus YFL029C, strain CAK1, active compounds read low 0.975 | locus YFR003C, strain YPI1, active compounds read low 0.977 | locus YFR019W, strain FAB1, active compounds read low 0.98 | locus YFR028C, strain CDC14, active compounds read low 0.97 | locus YGR040W, strain KSS1, active compounds read low 0.977 | locus YGR052W, strain FMP48, active compounds read low 1.13 | locus YGR092W, strain DBF2, active compounds read low 0.998 | locus YHR030C, strain SLT2, active compounds read low 1.15 | locus YHR079C, strain IRE1, active compounds read low 1.09 | locus YHR082C, strain KSP1, active compounds read low 1.11 | locus YHR205W, strain SCH9, active compounds read low 0.974 | locus YIL147C, strain SLN1, active compounds read low 0.971 | locus YJL095W, strain BCK1, active compounds read low 1.14 | locus YJL128C, strain PBS2, active compounds read low 0.935 | locus YJL157C, strain FAR1, active compounds read low 0.973 | locus YJR016C, strain ILV3, active compounds read low 0.976 | locus YJR066W, strain TOR1 (second series), active compounds read low 1 | locus YJR066W, strain TOR1, active compounds read low 1.12 | locus YKL048C, strain ELM1, active compounds read low 0.974 | locus YKL067W, strain YNK1, active compounds read low 0.981 | locus YKL101W, strain HSL1, active compounds read low 0.986 | locus YKL193C, strain SDS22, active compounds read low 0.967 | locus YKL203C, strain TOR2, active compounds read low 1.05 | locus YLR113W, strain HOG1, active compounds read low 1.05 | locus YLR133W, strain CKI1, active compounds read low 0.988 | locus YLR403W, strain SFP1, active compounds read low 0.967 | locus YML070W, strain DAK1, active compounds read low 0.98 | locus YMR001C, strain CDC5, active compounds read low 0.972 | locus YMR205C, strain PFK2 (second series), active compounds read low 0.993 | locus YMR277W, strain FCP1, active compounds read low 0.962 | locus YNL006W, strain LST8, active compounds read low 0.973 | locus YNL020C, strain ARK1, active compounds read low 0.989 | locus YNL161W, strain CBK1, active compounds read low 0.974 | locus YNL183C, strain NPR1, active compounds read low 1.1 | locus YNL207W, strain RIO2, active compounds read low 0.976 | locus YNL222W, strain SSU72, active compounds read low 0.976 | locus YNL307C, strain MCK1 (second series), active compounds read low 0.988 | locus YOL078W, strain AVO1, active compounds read low 0.975 | locus YOL136C, strain PFK27, active compounds read low 0.982 | locus YOR061W, strain CKA2, active compounds read low 0.99 | locus YOR119C, strain RIO1, active compounds read low 1.01 | locus YOR231W, strain MKK1, active compounds read low 1.1 | locus YOR329C, strain SCD5, active compounds read low 0.975 | locus YPL031C, strain PHO85, active compounds read low 0.977 | locus YPL153C, strain RAD53, active compounds read low 0.99 | locus YPL204W, strain HRR25, active compounds read low 0.976 | locus YPL209C, strain IPL1, active compounds read low 0.967 | locus YPL256C, strain CLN2, active compounds read low 1.07 | locus YPR025C, strain CCL1, active compounds read low 0.976 | locus YPR106W, strain ISR1, active compounds read low 0.972 | locus YPR111W, strain DBF20, active compounds read low 0.974 | strain NNK1, active compounds read low 0.971 | strain TSCII, active compounds read low 0.972
